# From ChEMBL document CHEMBL3988442, “University of Dundee, Small-Polar-MMV Screening Library” (2021)
# In all, about 66,000 compounds went through this assay and about 960 (1.5%) showed an effect of 50% or more. This is one part of a sample in which strong results are shown more often than they occur.
# System: Trypanosoma brucei
# Assay: Trypanosoma brucei 72 hour study
# Type: functional, organism-based
# Set-up: scale not given: in the data most compounds retested in dose-response had high values
structure (smiles),measurement,setting,value
CSc1nccc(N2CCC3(CCCN(CCc4ccccc4)C3)C2)n1 (stereo not drawn),Percent Effect,"30.3 µM, […]",100.6%
Nc1ncc(-c2ccc(F)cc2)c(C2CCCNC2)n1 (stereo not drawn),Percent Effect,"30.3 µM, […]",1.475%
FC1(F)CCN(Cc2cccnc2)CC12CCN(c1ccccc1)C2.O=C(O)C(F)(F)F.O=C(O)C(F)(F)F.O=C(O)C(F)(F)F (stereo not drawn),Percent Effect,"30.3 µM, […]",100.3%
O=C(c1cc(=O)n(-c2ccccc2)[nH]1)N1CCOC(C(F)(F)F)C1 (stereo not drawn),Percent Effect,"30 µM, 30.03 µM",25.14%
Cn1ccnc1CN1CCC(F)(F)C2(CCN(c3cccnc3)C2)C1.O=C(O)C(F)(F)F.O=C(O)C(F)(F)F (stereo not drawn),Percent Effect,"30.3 µM, […]",-58.8%
CCn1nnc2c1C(COCCN(C)C)CN(Cc1ccc(C)s1)C2.O=C(O)C(F)(F)F.O=C(O)C(F)(F)F (stereo not drawn),Percent Effect,"30.3 µM, […]",-26.69%
CCCc1cncnc1N1CCC(NCCc2ccc(O)cc2)CC1,Percent Effect,"30 µM, 30.03 µM",-6.649%
CC(=O)N1CCC(CCc2ccnc(NC(=O)c3ccccn3)c2)CC1,Percent Effect,"30.3 µM, […]",56.75%
Cc1cccc(CN2Cc3ncn(C)c3C(COCC(=O)N(C)C)C2)n1.O=C(O)C(F)(F)F.O=C(O)C(F)(F)F.O=C(O)C(F)(F)F (stereo not drawn),Percent Effect,"30.3 µM, […]",-54.51%
CC(C)Cn1cncc1-c1nc2c([nH]1)CCCNC2=O,Percent Effect,"30 µM, 30.03 µM",-24.09%
COc1cccc(-c2noc(C3CCN(Cc4ccccc4F)C3)n2)c1.Cl (stereo not drawn),Percent Effect,"30.3 µM, […]",-18.78%
Cn1cc(CN2CCC(F)(F)C3(CCN(c4cccc(F)c4)C3)C2)cn1 (stereo not drawn),Percent Effect,"30.3 µM, […]",99.39%
Cc1ncc(CN2CCCC(O)(c3ccc(F)cc3)CC2)n1C.O=C(O)CC(O)(CC(=O)O)C(=O)O (stereo not drawn),Percent Effect,"30.3 µM, […]",5.795%
Cc1ccc(C2COCCN2C(=O)c2ccc(F)c(F)c2)o1 (stereo not drawn),Percent Effect,"30 µM, 30.03 µM",29.67%
CSc1nccc(N2C[C@@H](CN3CCCCC3)[C@@H](CO)C2)n1,Percent Effect,"30.3 µM, […]",-9.185%
COCC(=O)NCc1cnc(C)nc1-c1cn(C)c2ccc(OC)cc12,Percent Effect,"30.3 µM, […]",-5.457%
Cc1nn(C)c(C)c1-c1cc(-c2cnn(C)c2C2CC2)c(C#N)c(N)n1,Percent Effect,"30.3 µM, […]",20.75%
Cc1c(Cl)cccc1S(=O)(=O)NCC(O)c1cccn1C (stereo not drawn),Percent Effect,"30.3 µM, […]",15.12%
CCn1cc(NC(=O)C(C)n2ncc(Cl)c2C)c(C(=O)NC)n1 (stereo not drawn),Percent Effect,"30 µM, 30.03 µM",-19.95%
O=C(c1cc(Cl)c[nH]1)N1CCCC(c2cc(C(F)(F)F)[nH]n2)C1 (stereo not drawn),Percent Effect,"30.3 µM, […]",80.28%
COc1cccc(CN2CCC(O)(c3ccc(C)cn3)CC2)c1OC,Percent Effect,"30.3 µM, […]",-256.8%
COCCNC(=O)N1CCCC1COc1ccccc1 (stereo not drawn),Percent Effect,"30.3 µM, […]",-9.999%
CCCc1cc(=O)[nH]c(-n2nc(-c3cccs3)cc2N)n1,Percent Effect,"30 µM, 30.03 µM",-29.48%
Cc1nccc(N[C@H]2CN(C(=O)CN3CCCC3=O)C[C@@H]2C(C)C)n1,Percent Effect,"30 µM, 30.03 µM",-19.05%
c1ccc(-c2nc3c(c(NCc4n[nH]c5c4CCC5)n2)CCNC3)cc1,Percent Effect,"30 µM, 30.03 µM",50.77%
CN(C[C@@H]1CCC[C@@H]2CN(c3ncccn3)C[C@@H]21)C1CC1.O=C(O)C(F)(F)F,Percent Effect,"30.3 µM, […]",-3.838%
C[C@@]1(O)CCN(Cc2cc[nH]n2)C[C@H]1Oc1cccc(F)c1,Percent Effect,"30.3 µM, […]",13.98%
O=C(Nc1cccc(CN2CCOC2=O)c1)N1CCCCCC1,Percent Effect,"30 µM, 30.03 µM",-56.22%
CCOc1ccc(CC(=O)N2CCN(c3nccn3CC)CC2)cc1.Cl,Percent Effect,"30.3 µM, […]",9.034%
O=C(NCC1CCOCC1)[C@H]1C[C@@H]2CCN(c3nncs3)C[C@@H]2O1.O=C(O)C(F)(F)F,Percent Effect,"30.3 µM, […]",-23.29%
N#Cc1c(Cl)nsc1NCc1ccnc(OCC(F)(F)F)c1,Percent Effect,"30 µM, 30.03 µM",-8.155%
Cc1nc(C2(O)CCCNCC2)sc1CCOc1ccc(F)cc1.Cl (stereo not drawn),Percent Effect,"30.3 µM, […]",73.77%
CCO[C@@H]1CCN(c2ccc(C)nn2)[C@@H]1Cc1cnn(C)c1,Percent Effect,"30.3 µM, […]",-24.65%
Fc1ccccc1CN(CCCn1ccnc1)CC1CCOC1.O=C(O)CC(O)(CC(=O)O)C(=O)O (stereo not drawn),Percent Effect,"30.3 µM, […]",-0.3397%
Cc1cc(CCC(=O)O)nc(C2CCCN2c2ccnc(C)n2)n1 (stereo not drawn),Percent Effect,"30.3 µM, […]",3.845%
Cl.Cl.c1cn(-c2cnc(C3CCNCC3)cn2)cn1,Percent Effect,"30.3 µM, […]",-23.68%
CC(C)(C)c1ccc(OCC(N)=O)c(CN2C[C@H]3C[C@H](O)C[C@H]3C2)c1,Percent Effect,"30.3 µM, […]",-10.55%
COc1ccc(C(=O)N2C[C@@H](NC(=O)N(C)C)[C@H](C(C)C)C2)c(OC)n1,Percent Effect,"30 µM, 30.03 µM",-11.49%
Cc1nc(CN2CCCC(N(C)Cc3cscn3)C2)no1 (stereo not drawn),Percent Effect,"30 µM, 30.03 µM",106.7%
CN(Cc1cscn1)C1CCCN(Cc2noc(C3CC3)n2)C1 (stereo not drawn),Percent Effect,"30 µM, 30.03 µM",-28.03%
Cc1nc(CN(C)C2CCN(Cc3ccc4ccccc4n3)C2)no1 (stereo not drawn),Percent Effect,"30.3 µM, […]",99.64%
Cc1nc(CN(C)C2CCN(Cc3nc4ccccc4s3)C2)no1 (stereo not drawn),Percent Effect,"30 µM, 30.03 µM",13.35%
Cc1nc(CN(C)C2CCN(Cc3nc4ccccc4n3C)C2)no1 (stereo not drawn),Percent Effect,10 µM,-9.408%
same,Percent Effect,"30.3 µM, […]",44.6%
Cc1cc(CN(C)C2CCCN(Cc3noc(C)n3)C2)no1 (stereo not drawn),Percent Effect,"30.3 µM, […]",-25.02%
Cc1occc1C(=O)N1C[C@@H]2OCCN(c3ncccn3)[C@@H]2C1.O=C(O)C(F)(F)F,Percent Effect,"30.3 µM, […]",-9.285%
O=C(CCSc1ccc(F)cc1)N1CCN(c2cnccn2)CC1,Percent Effect,"30 µM, 30.03 µM",-62.17%
NC(=O)NCC1CCCCN1C(=O)c1cc(F)cc(F)c1 (stereo not drawn),Percent Effect,"30.3 µM, […]",-17.02%
